Laboratory results reported in PubChem BioAssay (NCATS).
Records with an inconclusive call do not appear. Unmarked numbers belong to inactive results. The source made the active and inactive calls. Calls follow the shape of the dose curve; as a rule, active = well fitted cell-killing curve with a large enough effect; inconclusive = small, poorly fitted or top-dose-only effect, or effect the other way; inactive = flat fitted curve, though single readings scatter.

tested on: HeLa; assay: Primary qHTS to identify gynecologic anti-cancer compounds using libraries of approved drugs and bioactive compounds (AID 1345084); settings: Gynecologic cancer cell panel viability, ATPlite luminescence, 48 h; series mostly up to 57.5 µM; activity change, negative = cytotoxicity: at the top concentration; also: nearly all actives have a fitted effect of over 55% in size
Method in brief: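 Luminescence from the ATPlite ATP-monitoring reagent indicates viable cell number; lower signal means cytotoxicity. Cells received compound 16 h after seeding and were exposed for 48 h across five concentrations.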
% is scaled to controls: 0 for no effect and ±100 for the full control effect; potency is read from the fitted curve at half-maximal effect.

Structure (SMILES) | activity change, negative = cytotoxicity | Potency
O=C(NNc1ccccc1)c1ccncc1 | 0.936% | –
COc1ccccc1NC(=O)Nc1ccc2ccccc2c1 | 0.48% | –
COc1cc(O)c(C(=O)CCc2ccc(O)cc2)c(O[C@@H]2O[C@H](CO)[C@@H](O)[C@H](O)[C@H]2O)c1 | 6.39% [at 25.3 µM] | –
CCOC(=O)c1cnn(-c2ccc(NC(=O)C(Cl)=C(Cl)Cl)cc2)c1C(F)(F)F | 13.9% | –
CN(CCCNC(=O)c1ccc2nc3c(c(Cl)c2c1)CCCC3)Cc1ccccc1 | 11.3% | –
Cc1ccc2c(Nc3ccc(Cl)cc3)nccc2c1Nc1ncccc1-c1ncnc2nc[nH]c12 | -2.04% | –
O=C(NCc1ccc(Oc2ccccc2)cc1)c1nc(-c2cc(Br)c(O)c(Br)c2)no1 | 0.479% | –
O=C(Nc1ccc(F)cc1)N1CCc2ccccc2C1c1ccc(C(F)(F)F)cc1 (stereo unspecified) | -8.55% | –
CC(C)(C)c1ccc(-c2nc3ccccc3[nH]2)cc1 | – | 2.24 µM (active)
C=C(C)C(=O)OC1[C@@H]2C(=C)C(=O)O[C@@H]2C[C@@H](C)[C@@H]2C=CC(=O)[C@@]12C (stereo partly specified) | 1.93% [at 38.5 µM] | –
COc1ccccc1-c1cc(Nc2cccc(CS(N)(=O)=O)c2)ncn1 | – | 22.4 µM (active)
CC1CCC2C(=CCC(O)C2(C)C)C1(C)Cc1c(O)cc(CO)c(C=O)c1O (stereo unspecified) | -0.368% [at 38.5 µM] | –
CC1(C)CC23[C@@H]4CC(=O)[C@@H]2COC(=O)[C@@H]3CC[C@H]41 | 4.57% | –
CCN1CCN(Cc2ccc(-c3cc4c(NC(C)c5ccccc5)ncnc4[nH]3)cc2)CC1 (stereo unspecified) | -10.3% | –
CN1CCN(C(=O)c2ccc(Nc3nccc(-c4cccs4)n3)cc2Cl)CC1 | 4.35% | –
Cn1cnc(-c2nccc3c(=O)[nH]c(OCCCC(F)(F)F)nc23)c1 | 6.74% | –
